This is an account of results in PubChem BioAssay (Tox21).

Experiment [1] deals with Acetylcholinesterase (Homo sapiens) (UniProt P22303). Nature of the experiment: Acetylcholinesterase (AChE) small molecule antagonists: colormetric cell-based qHTS assay (AID 1347395). Note: nearly all actives have a fitted effect of over 30% in size. Note: potency is the fitted concentration of half-maximal effect. The method in brief: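 Endogenous AChE of human neuroblastoma SH-SY5Y cells was measured with an Ellman-type DTNB/acetylthiocholine mix. Compound pretreatment lasted 30 min at 37 C; substrate reaction ran 90 min at 37 C.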
Acetylcholinesterase (Homo sapiens), sequence (P22303 whole entry, looked up): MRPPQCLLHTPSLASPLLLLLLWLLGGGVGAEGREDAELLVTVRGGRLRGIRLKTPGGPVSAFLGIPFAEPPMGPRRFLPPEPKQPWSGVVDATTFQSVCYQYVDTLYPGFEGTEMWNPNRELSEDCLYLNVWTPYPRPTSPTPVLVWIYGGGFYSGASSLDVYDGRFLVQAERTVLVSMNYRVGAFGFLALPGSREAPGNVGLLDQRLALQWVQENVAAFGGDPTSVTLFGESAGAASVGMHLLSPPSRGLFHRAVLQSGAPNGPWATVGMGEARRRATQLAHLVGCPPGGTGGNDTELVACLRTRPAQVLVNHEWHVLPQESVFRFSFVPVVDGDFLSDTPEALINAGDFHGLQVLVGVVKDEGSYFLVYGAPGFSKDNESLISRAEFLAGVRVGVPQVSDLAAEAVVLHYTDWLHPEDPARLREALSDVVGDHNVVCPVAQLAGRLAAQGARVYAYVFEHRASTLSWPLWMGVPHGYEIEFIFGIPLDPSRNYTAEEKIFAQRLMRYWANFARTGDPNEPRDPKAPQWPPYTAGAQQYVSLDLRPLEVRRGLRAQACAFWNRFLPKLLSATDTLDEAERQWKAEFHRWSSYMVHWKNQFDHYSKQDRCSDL

The target is the same in experiment [2]. Nature of the experiment: Acetylcholinesterase (AChE) small molecule antagonists: enzyme-based qHTS assay (AID 1347397). Note: nearly all actives have a fitted effect of over 55% in size. Note: potency is the fitted concentration of half-maximal effect. Conditions: Potency: AChE enzyme activity inhibition; outcome: AChE enzyme activity inhibition. The gist of the method:
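Tox21 library chemicals are tested in qHTS format against recombinant human AChE. The enzyme, dispensed at 50 mU/mL, sits with compound for 30 min at room temperature. A DTNB–acetylthiocholine cocktail follows, and colour is read after 10 min.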
In general terms: Quantitative high-throughput screening tests each substance at several concentrations.

Experiment [3] has the same target. Put plainly: Acetylcholinesterase (AChE) small molecule antagonists: fluorescence cell-based qHTS assay (AID 1347398). Note: nearly all actives have a fitted effect of over 50% in size. Note: potency is the fitted concentration of half-maximal effect. To be noted: Potency: AChE activity; outcome: AChE activity. The method in brief:
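Cellular AChE inhibition: SH-SY5Y cells treated with test chemical for 30 min at 37 C, then acetylthiocholine hydrolysis followed over 40 min at room temperature via thiocholine-reactive Thiolite Green fluorescence (490/520 nm).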

Experiment [4] has the same target. Put plainly: Acetylcholinesterase (AChE) small molecule antagonists: enzyme-based qHTS assay with human liver microsomes (AID 1347399). Note: nearly all actives have a fitted effect of over 60% in size. Conditions: Potency: qHTS inhibition; outcome: qHTS inhibition. The method in brief:
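Recombinant human AChE (50 mU/mL in the enzyme mix) and human liver microsomes (0.25 mg/mL final) were preincubated with compound and NADPH (0.25 mg/mL final) for 30 min at 37 C. Acetylthiocholine/DTNB was then added; thiocholine was read colorimetrically after 10 min at room temperature.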

SMILES strings stand for the structures. Values without a mark were called inactive. Results filed as inconclusive are left out. Calls of active or inactive are those of the source. Calls come from the whole dose curve.
% is set by controls: 0 for no effect and ±100 for the full control effect.

`Nc1ncn([C@@H]2O[C@H](CO)[C@@H](O)[C@H]2O)c(=O)n1`: the Potency result in experiment [1], in experiment [2], in experiment [3] and in experiment [4] was “inactive” throughout.
With `C=CC(=O)NC(C)(C)CS(=O)(=O)O`, the Potency entry in experiment [1], in experiment [2], in experiment [3] and in experiment [4] was “inactive” in each case.
In the case of `Cc1ccc2oc(CN(Cc3ccccc3)C(=O)Nc3c(F)cc(F)cc3F)c(-c3ccc(Cl)cc3)c2c1`, the Potency entry in experiment [1], in experiment [2], in experiment [3] and in experiment [4] was “inactive” throughout.
For the compound `C/C=C(/C(=C/C)c1ccc(O)cc1)c1ccc(O)cc1`, the Potency entry in experiment [1], in experiment [2], in experiment [3] and in experiment [4] was “inactive” each time.
On to `Cc1ccc(S(=O)(=O)NC2CCCCC2)cc1`, for which the Potency entry in experiment [1], in experiment [2], in experiment [3] and in experiment [4] was “inactive” in each case.
On to `Nc1ccc(N=Nc2ccc(N)cc2)cc1`, for which the Potency entry in experiment [1], in experiment [2], in experiment [3] and in experiment [4] was “inactive” in each case.
Regarding `CCOc1ccc2c(c1)C(C)=CC(C)(C)N2`, the Potency result in experiment [1], in experiment [2], in experiment [3] and in experiment [4] was “inactive” throughout.
`CCCCCCCCCCCCCOC(=O)CCSCCC(=O)OCCCCCCCCCCCCC`: in experiment [1], the activity, negative = inhibition was 3.05% [at 23.6 µM]. In addition, the figures for the activity change, negative = inhibition in experiment [2], in experiment [3] and in experiment [4] were 1.34% [at 23.6 µM], -0.492% [at 23.8 µM] and 0.346% [at 23.6 µM], respectively.
Consider `CC(=O)c1ccc(S(=O)(=O)NC(=O)NC2CCCCC2)cc1`, for which the Potency entry in experiment [1], in experiment [2], in experiment [3] and in experiment [4] was “inactive” in each case.
In the case of `OCCN1CCN(CCCN2c3ccccc3C=Cc3ccccc32)CC1`, the Potency result in experiment [1], in experiment [2], in experiment [3] and in experiment [4] was “inactive” each time.
With `CNC(=O)CN(CCN(CCN(CC(=O)[O-])CC(=O)NC)CC(=O)[O-])CC(=O)[O-].O.[Gd+3]`, the Potency result in experiment [1], in experiment [2], in experiment [3] and in experiment [4] was “inactive” in each case.
On to `Nc1nc2c(ncn2CCC(CO)CO)c(=O)[nH]1`, for which the Potency entry in experiment [1], in experiment [2], in experiment [3] and in experiment [4] was “inactive” throughout.
As to `Cc1ccc(C(=O)Oc2ccc(C(O)CNC(C)(C)C)cc2OC(=O)c2ccc(C)cc2)cc1` (stereo not given), the Potency entry in experiment [1], in experiment [2], in experiment [3] and in experiment [4] was “inactive” in each case.
Turning to `Nc1ccc(C(=O)Nc2ccccc2N)cc1`, the Potency entry in experiment [1], in experiment [2], in experiment [3] and in experiment [4] was “inactive” each time.
For `CCCCCC=O`, the Potency result in experiment [1], in experiment [2], in experiment [3] and in experiment [4] was “inactive” each time.
For `CC(C)OC(=O)CCCCC(=O)OC(C)C`, the Potency result in experiment [1], in experiment [2], in experiment [3] and in experiment [4] was “inactive” throughout.
`N[C@H](C(=O)O)c1ccc(O)cc1`: in experiment [1], the activity, negative = inhibition was 0% [at 23.6 µM]. Besides, the activity change, negative = inhibition in experiment [2] is 0.185% [at 23.6 µM]; in experiment [3], 10.4% [at 23.8 µM]; in experiment [4] it was -0.0013% [at 23.6 µM].
As to `N[C@@H](Cc1cc(I)c(Oc2ccc(O)c(I)c2)c(I)c1)C(=O)O`, the Potency result in experiment [1], in experiment [2], in experiment [3] and in experiment [4] was “inactive” throughout.
With `CC1CCCNC1` (stereo not given), the Potency entry in experiment [1], in experiment [2], in experiment [3] and in experiment [4] was “inactive” in each case.
Take `Cc1ccc(S(=O)(=O)NC(=O)NC2CCCCC2)cc1`: the Potency result in experiment [1], in experiment [2], in experiment [3] and in experiment [4] was “inactive” in each case.
Turning to `Cc1ccc2c(c1)C(=O)OC2=O`, the Potency result in experiment [1], in experiment [2], in experiment [3] and in experiment [4] was “inactive” throughout.
For the compound `C=CN1CCCC1=O`, the Potency result in experiment [1], in experiment [2], in experiment [3] and in experiment [4] was “inactive” in each case.
On to `CCC(C)(CCC(C)C)C(=O)[O][Sn]([CH3])([CH3])[O]C(=O)C(C)(CC)CCC(C)C` (stereo not given), for which the Potency entry in experiment [1], in experiment [2], in experiment [3] and in experiment [4] was “inactive” in each case.
`O=C(NOCC1CC1)c1ccc(F)c(F)c1Nc1ccc(I)cc1Cl`: the Potency entry in experiment [1], in experiment [2], in experiment [3] and in experiment [4] was “inactive” in each case.
In the case of `C/C=C/C(=O)N(CC)c1ccccc1C`, the Potency entry in experiment [1], in experiment [2], in experiment [3] and in experiment [4] was “inactive” in each case.
For `O=C[O][Al]([O]C=O)[O]C=O`, the Potency result in experiment [1], in experiment [2], in experiment [3] and in experiment [4] was “inactive” each time.
With `O=C(O)[C@H](O)[C@@H](O)[C@H](O[C@@H]1O[C@H](CO)[C@H](O)[C@H](O)[C@H]1O)[C@H](O)CO`, the Potency entry in experiment [1], in experiment [2], in experiment [3] and in experiment [4] was “inactive” throughout.
Regarding `CCCCCCCCCCCCCCCCCCO`, the Potency entry in experiment [1], in experiment [2], in experiment [3] and in experiment [4] was “inactive” throughout.
For `CC(C)Cc1nccs1`, the Potency entry in experiment [1], in experiment [2], in experiment [3] and in experiment [4] was “inactive” in each case.
As to `Cc1ccc2c(c1)C(=O)c1ccccc1C2=O`, the Potency result in experiment [1], in experiment [2], in experiment [3] and in experiment [4] was “inactive” throughout.
Turning to `O=C(O)Cc1cc(I)c(Oc2cc(I)c(O)c(I)c2)c(I)c1`, the Potency result in experiment [1], in experiment [2], in experiment [3] and in experiment [4] was “inactive” in each case.
With `COc1cc(O)cc(O)c1`, the Potency entry in experiment [1], in experiment [2], in experiment [3] and in experiment [4] was “inactive” each time.
Regarding `Cc1ccccc1CCO`, the Potency result in experiment [1], in experiment [2], in experiment [3] and in experiment [4] was “inactive” in each case.
`CCCCOC(=O)c1ccccc1`: the Potency result in experiment [1], in experiment [2], in experiment [3] and in experiment [4] was “inactive” throughout.
`CCCCS`: the Potency entry in experiment [1], in experiment [2], in experiment [3] and in experiment [4] was “inactive” throughout.
In the case of `CCc1c(C(=O)NN2CCCCC2)nn(-c2ccc(Cl)cc2Cl)c1-c1ccc(Br)cc1`, the Potency entry in experiment [1], in experiment [2], in experiment [3] and in experiment [4] was “inactive” throughout.
With `CCC[Si](OC)(OC)OC`, the Potency entry in experiment [1], in experiment [2], in experiment [3] and in experiment [4] was “inactive” throughout.
For `COC1=C(OC)C(=O)C(CCCCCCCCCCO)=C(C)C1=O`, the Potency result in experiment [1], in experiment [2], in experiment [3] and in experiment [4] was “inactive” each time.
Turning to `CCOC(=O)c1ccc(O)cc1`, the Potency entry in experiment [1], in experiment [2], in experiment [3] and in experiment [4] was “inactive” each time.
With `CCCCC(CC)COC(=O)CCCCCCCCC(=O)OCC(CC)CCCC` (stereo not given), the Potency result in experiment [1], in experiment [2], in experiment [3] and in experiment [4] was “inactive” each time.
As to `CCCC/C=C/C=C\C=O`, the Potency result in experiment [1], in experiment [2], in experiment [3] and in experiment [4] was “inactive” in each case.
On to `C/C=C(\C)C(=O)OCc1ccccc1`, for which the Potency result in experiment [1], in experiment [2], in experiment [3] and in experiment [4] was “inactive” each time.
For the compound `Nc1nc(Cl)nc2c1ncn2[C@H]1C[C@H](O)[C@@H](CO)O1`, the Potency entry in experiment [1], in experiment [2], in experiment [3] and in experiment [4] was “inactive” in each case.
Take `O=C(O)[C@@H](O)[C@H](O)[C@H](O)[C@@H](O)C(=O)O`: the Potency entry in experiment [1], in experiment [2], in experiment [3] and in experiment [4] was “inactive” in each case.
With `Cn1c(=O)c2[nH]c(Br)nc2n(C)c1=O`, the Potency entry in experiment [1], in experiment [2], in experiment [3] and in experiment [4] was “inactive” each time.
On to `CCc1cccc2c3c([nH]c12)C(CC)(CC(=O)O)OCC3` (stereo not given), for which the Potency result in experiment [1], in experiment [2], in experiment [3] and in experiment [4] was “inactive” in each case.
Take `Cc1ccc(O)c(C(C)(C)C)c1`: the Potency result in experiment [1], in experiment [2], in experiment [3] and in experiment [4] was “inactive” each time.
For `Nc1nc2c(ncn2COCCO)c(=O)[nH]1`, the Potency entry in experiment [1], in experiment [2], in experiment [3] and in experiment [4] was “inactive” in each case.
Turning to `CC(C)(C)C(=O)OCOP(=O)(COCCn1cnc2c(N)ncnc21)OCOC(=O)C(C)(C)C`, the Potency in experiment [1] is 30.9 µM (active); in experiment [2], 38.9 µM (active); in experiment [3], 13.8 µM (active). In experiment [4], the Potency entry is “inactive”.
In the same order, the values of `C=C[Si](OC)(OC)OC` are “inactive”, “inactive”, “inactive” and “inactive”.
In the same order, the values of `COC(C)(C)CCO` are “inactive”, “inactive”, “inactive” and “inactive”.
The corresponding values for `Nc1nc2ccc([N+](=O)[O-])cc2s1` are “inactive”, “inactive”, “inactive” and “inactive”.
With `Cc1ccc(N=Nc2c(O)c(C(=O)O)cc3ccccc23)c(S(=O)(=O)O)c1`, the Potency entry in experiment [1], in experiment [2], in experiment [3] and in experiment [4] was “inactive” in each case.
For the compound `Cc1cc(C(=O)O)ccc1[N+](=O)[O-]`, the Potency entry in experiment [1], in experiment [2], in experiment [3] and in experiment [4] was “inactive” in each case.
On to `CCC(C)(C)c1ccc(CC(C)CN2C[C@@H](C)O[C@@H](C)C2)cc1` (stereo not given in full), for which the Potency result in experiment [1], in experiment [2], in experiment [3] and in experiment [4] was “inactive” throughout.
As for `CCOC(=O)c1ccc(OCCN2C[C@H](O)[C@@H](O)[C@H](O)[C@H]2CO)cc1`, the Potency entry in experiment [1], in experiment [2], in experiment [3] and in experiment [4] was “inactive” each time.
Take `Nc1ccc2c(O)cc(S(=O)(=O)O)cc2c1`: the Potency entry in experiment [1], in experiment [2], in experiment [3] and in experiment [4] was “inactive” in each case.
In the case of `CCC(=O)c1c(O)cc(O)cc1O`, the Potency entry in experiment [1], in experiment [2], in experiment [3] and in experiment [4] was “inactive” throughout.
In the case of `COCCOC(=O)C1=C(C)NC(C)=C(C(=O)OC(C)C)C1c1cccc([N+](=O)[O-])c1` (stereo not given), the Potency entry in experiment [1], in experiment [2], in experiment [3] and in experiment [4] was “inactive” each time.
Take `CC(C)[C@@H]1CC[C@@H](C)C[C@H]1O`: the Potency entry in experiment [1], in experiment [2], in experiment [3] and in experiment [4] was “inactive” throughout.
